SMILES strings stand for the structures. The campaign covered roughly 69,000 compounds. About 8,600 (12%) showed an effect of 50% or more. The list comes from a sample in which strong results are over-represented; it also holds similar structures and randomly drawn compounds.

This experiment concerns Plasmodium berghei. The experiment is described as follows: Screen against P. berghei liver stage (PbLuc), transformed with Luciferase, at 10uM. The experiment is classed as functional, HepG2. The following applies: tested at 10 uM.
On to `N#Cc1ccccc1N1CCCN(C(=O)CCc2cccs2)CC1`, for which the INHIBITION worked out at -29.1%.

On to `CN(C)c1ncccc1CNC(=O)NCc1ccco1`, for which the INHIBITION turned out to be -36.3%.

Turning to `CN(C)C(=O)Cc1ccc(NC(=O)NC2CCCC2)cc1`, the INHIBITION is -36.6%.

Turning to `COCC(=O)N1CCC2(CC1)CN(c1cncnc1)C(=O)CO2`, the INHIBITION is reported as 24.1%.

Take `CC(=O)NCC(=O)N1Cc2cc(-c3cc[nH]n3)ccc2C1c1cnco1` (stereo unspecified): the INHIBITION was 71.8%.

Regarding `COCCNC(=O)NC1(c2ccccc2F)CC1`, the INHIBITION is 20%.

In the case of `COc1ccc(N(C)Cc2nc3c(cnn3C)c(=O)[nH]2)cc1OC`, the INHIBITION stood at 35.9%.

As to `CCN1CC2(CC1=O)CN(C(C)=O)CCN(C(=O)NC(C)C)C2` (stereo unspecified), the INHIBITION is on record as -17.2%.

Take `Cc1nc(CO[C@@H]2CN(Cc3ccc(F)cc3)[C@@H]3COC[C@@H]32)cs1`: the INHIBITION is listed as 23.6%.

As for `CS(=O)(=O)CCC(=O)N1C[C@H]2CC[C@@H](C1)N(Cc1ccccn1)C2=O`, the INHIBITION is recorded as 5.38%.

For `CCOCCn1nc(C)cc1C(=O)N1CCC2(CC1)[C@H](O)C[C@@H]2OCC`, the INHIBITION is on record as 9.63%.

For the compound `C[C@H]1CN(Cc2cnn(C)c2)C[C@@]12CCN(Cc1cccnc1)C2=O`, the INHIBITION was 48.2%.

Turning to `CC(C)c1nn(C)cc1CNCc1ccnc(N(C)C)c1`, the INHIBITION came to 23.7%.

With `Cc1cc(C(=O)N2CCN(c3nc4c(F)cccc4s3)CC2)no1`, the INHIBITION is recorded as -18.5%.

Consider `CC1=CC[C@@H]2CN(C(=O)c3ccc(-c4nc[nH]n4)cc3)C[C@@H]2C1`, for which the INHIBITION worked out at 40.7%.

Consider `CN(C)C1CCCN(C(=O)NCc2ccccc2-n2cccn2)C1` (stereo unspecified), for which the INHIBITION is recorded as 21.5%.

On to `COC(=O)CCCC(=O)N1CCC(CO)(CCc2ccccc2)CC1`, for which the INHIBITION was found to be 30.7%.

As to `CCn1ccnc1CN1CCN(CCc2ccncc2)CC1C` (stereo unspecified), the INHIBITION was found to be 24.7%.

With `Cc1cc(C(=O)N2CCN(c3nc4c(C(C)C)cccc4s3)CC2)on1`, the INHIBITION worked out at 92.1%.

For the compound `c1ccc(-c2nnc3n2CCN(c2nc(C4CC4)ns2)C3)cc1`, the INHIBITION is given as -57.3%.

`CN(CCc1ccccn1)C(=O)C1Cc2ccccc2CN1C` (stereo unspecified): the INHIBITION worked out at 20%.

`CS(=O)(=O)N[C@@H]1CCN(Cc2nccs2)[C@H]1Cc1ccncc1`: the INHIBITION was determined as 30.5%.

For `Cc1cc(F)ccc1S(=O)(=O)N1C[C@@H](C)[C@@](C)(O)C1`, the INHIBITION is given as 52.5%.

On to `CN(c1ccncn1)C1CC2(CCN(C(=O)c3cncs3)C2)C1` (stereo unspecified), for which the INHIBITION is recorded as 32.3%.

With `CCN1CCN(c2ccc(NC(=O)CC(C)C)c(C)c2)CC1`, the INHIBITION turned out to be 35.7%.

With `O=C(NCCCn1cncn1)c1ccc(-c2ccccc2)[nH]c1=O`, the INHIBITION worked out at -12.9%.

Consider `CC(C)(C)NC(=O)NC(=O)CN1C=Nc2ccccc2S1(=O)=O`, for which the INHIBITION is listed as 44.3%.

Turning to `CCOC[C@H]1CC[C@H]2[C@H](CCN2S(=O)(=O)Cc2ccccc2)O1`, the INHIBITION came to 12.1%.

`COC(=O)C(NC(=O)CCOC(C)C)c1cc(F)ccc1F` (stereo unspecified): the INHIBITION was -19.9%.

In the case of `CCCc1nnc(NC(=O)Cc2c(C)nc(C)[nH]c2=O)s1`, the INHIBITION is given as 16.585%.

For `CC(C)Cc1nc(OCC(N)=O)c(C#N)c2c1CCC2`, the INHIBITION is listed as 16.6%.

On to `Cc1cnn(CC2CCCCN2C(=O)c2ccc(NC3CC3)nc2)c1` (stereo unspecified), for which the INHIBITION worked out at 42.45%.

Consider `CCc1nnc(NC(=O)c2ccc(C3CCCN3CC(C)C)s2)s1` (stereo unspecified), for which the INHIBITION came out at 15.9%.

Consider `CCS(=O)(=O)NC[C@]12COC[C@H]1CN(Cc1ccsc1)C2`, for which the INHIBITION is 53.9%.

Regarding `Cc1c(Cl)cccc1NC(=O)CCNc1ccc(C#N)cn1`, the INHIBITION is given as -128%.

Take `CCc1n[nH]c(C2CN(Cc3nnc(C4CC4)n3C)CCO2)n1` (stereo unspecified): the INHIBITION was -17.5%.

Turning to `CCn1ccnc1CN1CCCC1Cn1cc(C)cn1` (stereo unspecified), the INHIBITION was -53.5%.

As for `N#Cc1ccccc1N1CCCN(CC(=O)Nc2ccc(Cl)cn2)CC1`, the INHIBITION is 37.7%.

With `Cc1[nH]ncc1C(C)NCc1cccnc1` (stereo unspecified), the INHIBITION is 14.3%.

As for `COc1ccc(OC)c(CNCc2c(C(C)C)nn(C)c2N(C)C)c1`, the INHIBITION is recorded as 30.08%.

As to `CN(C)C(=O)CC1CC2(CCN(Cc3ccoc3)CC2)c2ccccc21` (stereo unspecified), the INHIBITION is -6.23%.

Consider `Cn1ccc(C(=O)NCc2ccc(N3CCOCC3)nc2)cc1=O`, for which the INHIBITION is listed as -29.9%.

With `CC(Cn1cccn1)NCc1nc(-c2cccc(Cl)c2)no1` (stereo unspecified), the INHIBITION is on record as 26.3%.

As to `O=C(O)[C@@H]1CN(C(=O)c2ccc(O)cc2)C[C@H]1c1cccc(F)c1`, the INHIBITION worked out at -19.5%.

`Cc1cc(C(=O)NCCN2CCN(S(C)(=O)=O)CC2)no1`: the INHIBITION was 10.3%.

As for `CCc1n[nH]c(C2CN(C(=O)c3ccc4c(c3)COC4)CCO2)n1` (stereo unspecified), the INHIBITION is given as -59.4%.

Take `CC1c2ncc(COc3cccnc3)n2CCN1C(=O)C1=CCCC1` (stereo unspecified): the INHIBITION is reported as -7.11%.

With `COc1ccc2cc(C3CN(C(=O)COC(C)C)CCO3)ccc2c1` (stereo unspecified), the INHIBITION is reported as 69.15%.

Take `Cc1ccccc1C(=O)NC[C@@H]1CCN(C(=O)C2(O)CCCC2)C[C@H]1O`: the INHIBITION amounted to 69.3%.

Consider `Cc1cc(CN(C)C(=O)c2ccc(Cl)c(N3CCCC3=O)c2)no1`, for which the INHIBITION is listed as -11.4%.

For the compound `CC(C)c1cc(=O)[nH]c(-n2nc(C3CC3)cc2N)n1`, the INHIBITION was 97%.

Regarding `CCc1ccc(S(=O)(=O)Nc2cnccc2C)s1`, the INHIBITION is reported as 29.85%.

`CN(C)Cc1cccc(-c2cccnc2C(=O)NCc2cn(C)cn2)c1`: the INHIBITION amounted to 51%.

As for `O=C(C1CCC2(CCN(c3nncs3)CC2)C1)N1CCCC1` (stereo unspecified), the INHIBITION stood at -16.9%.

With `CCN1CCc2[nH]nc(C(=O)N3CCCC3C)c2C1` (stereo unspecified), the INHIBITION is -65.2%.

For the compound `CN(C)CCN1C[C@@H]2CN(C(=O)C3CC=CC3)C[C@@H]2C1=O`, the INHIBITION was 8.31%.

The values above are taken from ChEMBL document CHEMBL4513216, “Probing the Open Global Health Chemical Diversity Library for Multistage-Active Starting Points for Next-Generation Antimalarials” (ACS Infect Dis, 2020).
